# Screening data: PubChem, National Center for Advancing Translational Sciences (NCATS)
# ATXN2 expr inh: ATXN2 expression inhibition | HEK-293 ATXN2-luciferase reporter, luminescence, 24 h | Potency, µM (titrated, usually from 57 µM), for inactives: at the top dose activity change, negative = inhibition, most hits filed as inhibitors | actives 0.72% (n = 360,000) | AID 1745845; note: potency is the fitted concentration of half-maximal effect; % is set by controls: 0 for no effect and ±100 for the full control effect; nearly all actives have a fitted effect of over 55% in size
#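 qHTS (up to 57 uM final) was run with 24 h compound exposure of reporter cells at 37 °C. Each well was multiplexed: SteadyGlo luminescence measured ATXN2-luciferase expression after a fluorogenic Gly-Phe-AFC viability readout (25 uM final).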
# ATXN viability: cell viability loss in ATXN counter-screen; S2 cells (HEK-293 line with an ATXN2-luciferase reporter) viability, CellTiter-Fluor protease fluorescence, 24 h; Potency, µM (series often up to 56.7 µM), actives largely listed as cytotoxic; actives 0.49% (n = 400,000); AID 651635; note: potency is the fitted concentration of half-maximal effect; nearly all actives have a fitted effect of over 40% in size
# SW480 rerep: DNA re-replication induction in SW480 cells; Potency, µM (doses to about 46.1 µM), for the others: at the top dose re-replication activation, usual class: activators; SW480 DNA re-replication, Hoechst DNA content imaging, 48 h; actives 1.8% (n = 340,000); note: potency is the fitted concentration of half-maximal effect; % of control where 0% means no effect; nearly all actives have a fitted effect of over 55% in size
#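 Compounds, transferred as 23 nL by pin tool, were incubated with cells for 48 hr; DNA content per nucleus was then quantified by Hoechst staining and fluorescence plate imaging.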
# PINK1 modulator: PINK1 expression modulation | PINK1 immunofluorescence, high-content cytometry, 24 h | Potency, µM (titrated, usually from 76.6 µM), inactives show at the highest dose activation (PINK1 increase), hits mostly activators | actives 0.2% (n = 410,000) | AID 624263; active = well fitted activation curve with a large enough effect; inconclusive = small, poorly fitted or top-dose-only effect; cell line not stated here; note: potency is the fitted concentration of half-maximal effect; % of control where 0% means no effect; nearly all actives have a fitted effect of over 65% in size
#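 PINK1 protein, normally rapidly degraded, was detected by immunofluorescence after 24 hour compound treatment of a stable cell line. Titration data (5 concentrations) came from laser-scanning cytometry, with CCCP-treated wells as controls.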
# MCF10A rereplic: inducers of DNA re-replication in MCF 10A breast cells. MCF 10A DNA re-replication, Hoechst nuclear intensity, 48 h. actives 2.9% (n = 350,000). Potency, µM (highest dose often 46.1 µM), without a hit: at the highest dose activity, positive = re-replication, hits mostly activators; note: potency is the fitted concentration of half-maximal effect; % of control where 0% means no effect; nearly all actives have a fitted effect of over 50% in size
# IL-1B inflam inh: blocks inflammasome-driven IL-1 beta release; THP-1 LPS/ATP IL-1B secretion, AlphaLISA, 16 h; stronger effect = lower value; activity change, % at 57.5 µM; actives 4.7% (n = 360,000); AID 743279; in the data active = activity change below about -50%; inconclusive = mostly about -30% to -49%; note: % is set by controls: 0 for no effect and ±100 for the full control effect
#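 THP-1 cells pretreated 1 hr with compounds (up to 57.5 uM final), then stimulated with LPS (250 ng/mL final) plus ATP (1.25 mM final); secreted IL-1B measured by AlphaLISA after 16 hr, decreased signal indicating inhibition.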
# An asterisk follows results filed as active; i = inactive; ? = inconclusive; / = not tested or not shown; [ ] = remark or other dose. This is a sample that favours compounds with a hit; in the whole collection about 7.1% have one here. Unless noted, calls come from the whole dose curve; as a rule, active = well fitted curve in the direction sought with a large enough effect; inconclusive = small, poorly fitted or top-dose-only effect, or another doubt; inactive = no such curve, though single readings can be large; an effect the other way counts as inactive or inconclusive.
SMILES,ATXN2 expr inh,ATXN viability,SW480 rerep,PINK1 modulator,MCF10A rereplic,IL-1B inflam inh
COc1ccccc1CNC(=O)C(CC(C)C)N1Cc2ccccc2C1=O (centres undefined),/,/,/,1.0%,/,/
Cc1ccc(C(=O)n2c3ccccc3c3ccccc32)cc1,-3.5%,i,20.6µM*,?,?,42.9
CC1CCCCC1NC(=O)COC(=O)c1c2c(nc3ccccc13)/C(=C/c1ccco1)CC2 (centres undefined),11.4%,/,14.6µM*,8.4%,16.4µM*,-15.0
O=C(NCc1nc2ccccc2[nH]1)c1cccc(S(=O)(=O)N2CCCCC2)c1,-8.5%,i,-6.8%,-0.1%,1.2%,0.0
Cc1cccc(CN2C(=O)[C@H]3Cc4c([nH]c5ccccc45)C(C)(C)N3C2=O)c1,?,?,?,10.5%,16.4µM*,/
Cc1nnsc1C(=O)NCC1Cc2cccc(-c3ncccn3)c2O1 (centres undefined),/,?,/,0.2%,/,/
COCCn1c(N)c(C(=O)NCC2CCCO2)c2nc3ccccc3nc21 (centres undefined),-15.8%,/,10µM*,-1.5%,?,-18.4
CCCc1nnc(NC(=O)c2nc(S(=O)(=O)Cc3cccc(C)c3)ncc2Cl)s1,?,/,?,-0.4%,?,?
CC(=NNC(=S)N(Cc1ccccn1)Cc1ccccn1)c1cnccn1,1.26µM*,?,?,-1.1%,4.61µM*,104.4
Cc1nc(SCC(=O)Nc2ccccc2Cl)c2c(C)c(C)sc2n1,-20.6%,i,2.0%,6.0%,23.1µM*,1.8
Fc1ccc(N2CCN(c3ncnc4[nH]ncc34)CC2)cc1,2.2%,?,/,-4.5%,/,/
Cc1ccc2nc(SCC(=O)NC3CCCc4ccccc43)[nH]c2c1 (centres undefined),-26.8%,i,?,-0.3%,14.6µM*,6.5
CCN(CC)CCn1c(=N)n(CCOc2ccccc2Cl)c2ccccc21,/,/,/,-1.4%,/,/
COc1ccc(/C=N/n2cnc3c([nH]c4ccc(Br)cc43)c2=O)cc1CN1CCOCC1,-21.8%,i,?,-1.2%,?,-88.1*
O=Cc1c(-c2ccc(Cl)cc2)oc2ccc(O)cc12,122.0%,i,29.1%,3.0%,10.0%,-55.5*
CCOc1ccccc1NC(=O)N1c2ccccc2Sc2ccccc21,9.2%,i,/,1.9%,/,/
CNC(=O)COC(=O)/C=C/c1nc2ccccc2s1,-9.9%,/,?,-0.3%,0.651µM*,-29.3
COc1cc2c(cc1OC)CN(CCc1ccc(NC(=O)c3cccc4c(=O)c5cccc(OC)c5[nH]c34)cc1)CC2,9.5%,/,/,/,/,/
Cn1c(=O)[nH]c(=O)c2c1nc(CN1CCN(c3cccc(Cl)c3)CC1)n2CCCc1ccccc1,-24.5%,i,-1.7%,4.2%,-2.7%,-12.8
COC(=O)c1sc2c(c1C)c(=O)n(-c1ccccc1)c(=O)n2CC(=O)Nc1cccc(C)c1,-8.0%,?,/,7.4%,/,/
O=C(Nc1ccccc1)Nc1cc(Cl)cc(Cl)c1,?,?,16.3%,?,?,-82.5*
CCOC(=O)Nc1ccc2c(c1)N(C(=O)OCCN(C)C)c1ccccc1CC2,-18.2%,i,0.2%,1.5%,12.2%,-0.9
CC1(C)CC(N2CCCC2)=CC(=[N+]2CCCCC2)C1,?,i,3.0%,2.2%,?,-5.5
CCOc1ccc(CCNC(=O)CCc2cn(Cc3ccc(C)cc3)c3ccccc23)cc1,/,/,/,-0.3%,/,/
N/C(=N\NS(=O)(=O)c1ccccc1C(F)(F)F)c1ccccn1,/,i,?,-1.2%,-0.1%,0.0
Cc1ccc(NC(=O)C2C3CC4OC(=O)C2C4C3)cc1Cl (centres undefined),11.5%,i,0.7%,0.2%,3.66µM*,16.1
COc1ccc2nc(Nc3nc(C)c(C(C)=O)s3)sc2c1,-38.0%,i,16.4µM*,4.8%,?,-26.9
